Test results reported in the supplement of paper PMC6555819.

How the values were obtained:
Assay in all cases: PBM binding z-score (relative to random genomic background probes); higher = stronger binding; sequences stand for … in GC…GCGATTGACAGCGTAGAATGAAGG
[1] = test system: FXR:RXRa (NR concentration 270 nM, RXRa partner concentration 90 nM)
Outline: (§1)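 Each nuclear receptor dimer, without ligand, was incubated for 1 h on custom Agilent 4×180K protein-binding microarrays. Binding was detected with antibodies against each partner (one per run), and scanned fluorescence was regression-normalized. The binding z-scores are referenced to random human genomic background probes.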

[2] = test system: LXRa:RXRa (NR concentration 270 nM, RXRa partner concentration 90 nM)
Outline: as §1

[3] = test system: LXRa homodimer (NR concentration 270 nM)
Outline: as §1

[4] = test system: LXRb:RXRa (NR concentration 270 nM, RXRa partner concentration 90 nM)
Outline: as §1

[5] = test system: LXRb homodimer (NR concentration 270 nM)
Outline: as §1

[6] = test system: PPARa:RXRa (NR concentration 270 nM, RXRa partner concentration 90 nM)
Outline: as §1

[7] = test system: PPARg:RXRa (NR concentration 180 nM, RXRa partner concentration 90 nM)
Outline: as §1

[8] = test system: PPARg:RXRa 270nM:90nM, anti-RXR (NR concentration 270 nM, RXRa partner concentration 90 nM)
Outline: as §1

[9] = test system: PPARg:RXRa 30nM:10nM, anti-RXR (NR concentration 30 nM, RXRa partner concentration 10 nM)
Outline: as §1

[10] = test system: PPARg:RXRa 90nM:30nM, anti-RXR (NR concentration 90 nM, RXRa partner concentration 30 nM)
Outline: as §1

| Sequence | PBM binding z-score [1] | PBM binding z-score [2] | PBM binding z-score [3] | PBM binding z-score [4] | PBM binding z-score [5] | PBM binding z-score [6] | PBM binding z-score [7] | PBM binding z-score [8] | PBM binding z-score [9] | PBM binding z-score [10] |
| --- | --- | --- | --- | --- | --- | --- | --- | --- | --- | --- |
| CGAACTAGCTCAAAGGACAGTGAAAGGCGACGTA | -0.37 | -0.67 | -0.493 | -0.766 | -0.633 | 0.188 | 1.06 | 2.13 | 0.533 | 1.99 |
| AGTCAAAATTCACTAGGTAACGTAAGATTCAGCT | 0.492 | 0.568 | 0.177 | 0.0874 | 0.267 | 0.989 | 0.791 | 0.81 | 0.61 | 1.03 |
| GACACAGGGTCAGCTAGAGGCCAGAGTATGGAAA | 4.61 | 2.62 | -0.521 | 2.32 | -0.984 | 4.57 | 3.5 | 3.17 | 0.295 | 1.71 |
| TCTAGTTGGTTACGGAGGTCACACACGACGGGTA | 2.67 | 3.44 | 3.06 | 3.14 | 1.06 | 3.67 | 2.59 | 3.61 | 3.44 | 3.42 |
| ATATGTAGGTTAGGGTCATTTAGAAAGTAGGGAA | 4.85 | 3.93 | 1.62 | 4.59 | 1.67 | 5.67 | 7.69 | 6.54 | 4.42 | 6.23 |
| CTAACTAGGTCACCAGGACAGTGAAGAGGTTGGA | 4.07 | 2.77 | 0.482 | 1.74 | 0.0977 | 5.34 | 9.24 | 7.69 | 5.34 | 7.49 |
| CGAACTACGTCACCAGGACAGTGAAGAGGTTGGA | -0.0876 | -0.2 | -0.121 | -0.435 | -0.676 | -0.258 | 0.527 | -0.464 | 0.0797 | -0.46 |
| CTCGAAAGGTCAGTTGAGGTGAGTATACGGATAA | 6.96 | 5.84 | 1.79 | 4.51 | 2.26 | 5.5 | 4.89 | 5.13 | 1.86 | 4.15 |
| ATATGTAGTTTAGGGTCATTCAGAAAGTAGGGAA | 5.21 | 4.46 | 1.76 | 4.87 | 2.03 | 5.14 | 3.26 | 3.61 | 1.72 | 2.87 |
| CCTACGGGGCCAAGGTCATTGATCAGTCAAAGCA | 3.57 | 3.06 | 0.732 | 2.94 | -0.542 | 3.79 | 2.83 | 3.73 | 1.3 | 2.88 |
| ATCGAATGGTCGAAGGTGAGTATACCCACCCGAA | -0.229 | -0.228 | -0.451 | -0.362 | -0.158 | 0.153 | 1.07 | 1.34 | 0.48 | 1.31 |
| AGAATGAGGTTATACGTAGGTCAGGGAAGAAAGT | 3.33 | 4.18 | 1.07 | 3.2 | 0.0984 | 4.04 | 2.84 | 2.74 | 0.859 | 2.05 |
| CCTTACGGGTCAGGGTTATAGCACGGGTGGTACG | 3.45 | 2.22 | -0.256 | 1.95 | -0.0988 | 3.9 | 2.72 | 3.18 | 0.621 | 1.96 |
| TAGCCTAGGCCATGGGCCAGTATACCACGCGAAC | -0.747 | -0.914 | -0.864 | -1.07 | -1.23 | -0.56 | 0.326 | -0.0896 | -0.9 | -0.67 |
| AGTAGCAGGCCAAGGGTCACTCAAGATTAGTCCG | 2.36 | 2.53 | 0.22 | 2.8 | -0.43 | 4.63 | 7.54 | 7.15 | 6.3 | 7.51 |
| ATACCAAGGTGATCGTGAGTTCGTTGATACTAAC | 0.706 | 0.653 | 0.426 | 0.294 | -0.366 | 0.602 | 0.328 | -0.00894 | 0.101 | -0.0417 |
| CCTACTGGGCCAAGGTCATTGCTCAGTCAAAGCA | 3.09 | 3.01 | 0.828 | 2.83 | -0.46 | 3.63 | 3.88 | 4.33 | 1.07 | 3.55 |
| CGAACTAGGTCACCAGCACAGTGAAGAGGTTGGA | 4.03 | 2.42 | 0.171 | 1.53 | -0.224 | 5.12 | 8.39 | 7.01 | 4.62 | 6.53 |
| ACATGTAGGTTAGGGTCATTCAGAAAGTAGGGAA | 5.38 | 4.23 | 1.48 | 4.58 | 1.99 | 5.48 | 6.68 | 5.77 | 3.37 | 5.57 |
| CCTACTGGGCCAAAGGTCAGTGATTCCAATGCTC | 2.78 | 2.95 | 1.1 | 3.34 | -0.252 | 6.01 | 11.7 | 10.2 | 9.62 | 12.5 |
| CGAACTAGGTCCAAGGACAGTGAAAGGCGACGTA | -0.44 | -0.748 | -0.421 | -0.931 | -1.24 | 0.459 | 1.53 | 2.19 | 0.583 | 1.69 |
| CGGCCAAGGTCAAAGGTCAGTGAAGAGATGACGG | 8.62 | 7.07 | 2.81 | 6.59 | 1.33 | 7.11 | 10.8 | 8.98 | 8.13 | 9.65 |
| GCTGCTAGGTCAGGTTGGTCTGCTAACGGGTACG | 1.17 | 0.795 | -0.237 | 0.627 | -0.557 | 1.4 | 0.225 | 0.854 | -0.545 | 0.295 |
| TGTCAGAGTTCAAAGGTAACGTAAGTATCCACAC | 7.14 | 6.58 | 4.05 | 4.65 | 1.22 | 5.88 | 7.19 | 6.65 | 3.88 | 5.98 |
